FBPA Giardia inh = qHTS Assay for Inhibitors of Fructose-1,6-bisphosphate Aldolase from Giardia Lamblia. purified Giardia FBPA. Potency, µM (highest dose often 59.6 µM), most hits filed as inhibitors. 290,000 tested, 0.71% active. AID 2451, 2010; also: nearly all actives have a fitted effect of over 55% in size
Target sequence (A8B2U2 whole entry, looked up): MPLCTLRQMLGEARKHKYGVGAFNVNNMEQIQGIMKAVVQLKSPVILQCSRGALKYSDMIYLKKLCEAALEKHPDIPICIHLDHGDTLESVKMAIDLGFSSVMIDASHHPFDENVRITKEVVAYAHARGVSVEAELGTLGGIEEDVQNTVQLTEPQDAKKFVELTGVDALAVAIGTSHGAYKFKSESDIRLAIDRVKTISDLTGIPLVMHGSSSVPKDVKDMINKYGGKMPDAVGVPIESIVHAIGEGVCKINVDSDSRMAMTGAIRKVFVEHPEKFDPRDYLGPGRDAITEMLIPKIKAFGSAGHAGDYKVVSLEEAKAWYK
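40 nM FBPA preincubated 10 min at RT with compound (up to 57.5 uM final), then substrate plus GAPDH/TPI/NAD/arsenate coupling and diaphorase/resazurin added. Fluorescence read after 20 min at RT, 525/598 nm.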
Cruzain inh noDet = qHTS Assay for Promiscuous and Specific Inhibitors of Cruzain (without detergent); Cruzipain (Trypanosoma cruzi), P25779; 200,000 tested, 2.3% active; purified cruzain, Z-FR-AMC fluorescence, no detergent; Potency, µM, actives largely listed as inhibitors; also: nearly all actives have a fitted effect of over 40% in size
Target sequence (P25779 123-467 limits assumed): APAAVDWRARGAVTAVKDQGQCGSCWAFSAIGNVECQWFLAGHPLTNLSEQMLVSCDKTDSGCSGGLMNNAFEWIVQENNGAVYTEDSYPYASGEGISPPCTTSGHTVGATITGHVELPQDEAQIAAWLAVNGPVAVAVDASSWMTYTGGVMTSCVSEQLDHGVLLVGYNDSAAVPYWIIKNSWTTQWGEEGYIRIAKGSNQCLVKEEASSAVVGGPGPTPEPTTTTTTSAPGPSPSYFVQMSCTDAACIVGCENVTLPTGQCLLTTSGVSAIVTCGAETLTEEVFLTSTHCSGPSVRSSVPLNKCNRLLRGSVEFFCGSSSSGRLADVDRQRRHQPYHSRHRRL
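Purified cruzain at 1.5 nM, pre-incubated 15 min with compound at room temperature in 100 mM sodium acetate pH 5.5, 5 mM DTT, 0.00005% Triton X-100. Reaction started with 2 uM Z-FR-AMC; AMC fluorescence increase over 60 s gives rate.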
Cruzain inh Det = qHTS Assay for Promiscuous and Specific Inhibitors of Cruzain (with detergent). Cruzipain (Trypanosoma cruzi), P25779. purified cruzain, Z-FR-AMC fluorescence, 0.01% Triton. Potency, µM, most hits filed as inhibitors. 200,000 tested, 0.43% active. AID 1478, 2009; also: nearly all actives have a fitted effect of over 40% in size
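Detergent-containing arm of a paired screen for aggregation-based inhibition: 0.01% Triton X-100 present. Cruzain at 1.5 nM cleaved 2 uM Z-FR-AMC at pH 5.5 with 5 mM DTT; AMC fluorescence gain over 60 s measured activity.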
Hits are given with their value; . = inactive; ? = inconclusive; / = not tested or not shown; [ ] = another dose, or the depositor's remark. The full list was thinned out, with hits kept by preference. Calls follow the shape of the dose curve; as a rule, active = well fitted curve in the direction sought with a large enough effect; inconclusive = small, poorly fitted or top-dose-only effect, or another doubt; inactive = no such curve, though single readings can be large; an effect the other way counts as inactive or inconclusive.

SMILES	FBPA Giardia inh	Cruzain inh noDet	Cruzain inh Det
CCOC(=O)C1CCCN(C(=O)c2ccc3c(c2)sc2nc(-c4cccc(OC)c4)cn23)C1 (stereo not given)	/	.	.
Oc1ccc2cc(SSc3ccc4cc(O)ccc4c3)ccc2c1	/	?	.
O=C(COC(=O)c1ccc2c(c1)C(=O)N(c1cccc3ncccc13)C2=O)c1ccc(Cl)cc1	.	?	.
C/C(=N\NC(=S)NCCc1ccccc1)c1ccc(C)cc1	.	.	.
Cc1ccc(-n2cnc3cc(C(=O)NC4CCCCCC4)ccc32)c(C)c1	/	.	.
COc1cc2c(cc1NC(=O)CSc1ccccc1)oc1ccccc12	.	.	.
CCSc1nnc(NC(=O)c2csc3c2CCC(C)C3)s1 (stereo not given)	.	13µM	.
CN(C)c1ccc(C(=O)C(=O)c2ccccc2)cc1	.	/	/
Cc1c(C(=O)NCc2ccc3c(c2)OCO3)oc2ccc(S(=O)(=O)N3CCCC3)cc12	.	16µM	.
Cc1ccc(N2C(=O)CSC23C(=O)N(CC(=O)Nc2ccc(C)cc2C)c2ccccc23)cc1 (stereo not given)	/	.	.
Cc1c(C(=O)Nc2ccc(F)cc2)oc2ccc(S(=O)(=O)N3CCCCCC3)cc12	/	32µM	.
COc1ccc(-c2nc3ccccc3nc2-c2ccc(OC)cc2)cc1	.	/	/
COCCNC(=O)/C(C#N)=C/c1cn(CC(=O)NCc2ccco2)c2ccccc12	.	/	/
Cc1ccc(NC(=O)/C(C#N)=C\c2ccc(Cl)cc2Cl)cc1C	/	.	.
Cc1oc2c(c1C(=O)N1CCC(C)CC1)C(=O)c1ccccc1C2=O	?	.	.
N#C/C(=C/c1cn(Cc2ccccc2Cl)c2ccccc12)C(=O)Nc1cccc(Cl)c1	/	3.2µM	.
Cc1ccc(N2CCN(S(=O)(=O)c3cc(C(=O)Nc4cc(Cl)cc(Cl)c4)ccc3F)CC2C)cc1 (stereo not given)	/	2.51µM	.
Cc1ccc(C)c(-n2c3nc(=O)n(C)c(=O)c-3cc3ccccc32)c1	.	/	/
CCOC(=O)Cn1nc(C)c(NC(=O)COc2ccc(Cl)cc2C)c1C	/	.	.
COc1cccc2cc(C(C)N(CCCN3CCOCC3)C(=S)Nc3ccc(C)c(C)c3)oc12 (stereo not given)	.	/	/
N#Cc1ccc(-c2csc(NC(=O)c3ccc(S(=O)(=O)N4CCc5ccccc5C4)cc3)n2)cc1	.	6.3µM	.
COc1ccc(NC(=O)c2c(NCc3ccc(N(C)C)cc3)sc3c2CCC3)cc1	/	.	.
CCc1nn2c(=O)c(S(=O)(=O)Nc3ccc(C)c(C)c3)c(C)nc2s1	/	.	.
CCSc1nnc(NC(=O)c2cc3c(s2)CCCC3)s1	.	7.9µM	.
CCOC(=O)c1c(-c2ccc(C)o2)csc1NC(=S)NC(=O)c1ccccc1Br	.	32µM	.
SMILES	FBPA Giardia inh	Cruzain inh noDet	Cruzain inh Det
CC(C)c1ccc(S(=O)(=O)NCc2ccc3c(c2)CCN3C(=O)c2ccccc2)cc1	/	.	.
N#CCc1c(C#N)c(N)nc(N2CCN(S(=O)(=O)c3ccccc3F)CC2)c1C#N	.	/	/
O=C(Nc1cc(NC(=O)c2ccccc2Cl)ccc1Cl)c1ccccc1	/	.	.
CN(C)S(=O)(=O)c1cccc(NC(=S)NN=C(Cc2ccccc2)Cc2ccccc2)c1	.	32µM	.
Cc1ccc(C(=O)c2coc3c2C(=O)C(=O)c2ccccc2-3)cc1	2.81µM	12.6µM	.
CCOc1ccc(CN(C)CC(=O)NCc2ccccc2)cc1	.	/	/
CO[C@H]1COC(=O)C/C=C\[C@H](C)[C@@H](NS(=O)(=O)c2ccc(C)cc2)COC(=O)CCC[C@@H]1C	.[12.9 µM]	/	/
Cc1oc2c(c1C(=O)c1ccc(Cl)cc1)C(=O)C(=O)c1ccccc1-2	0.889µM	?	.
COc1cc2c(=O)c(S(=O)(=O)c3ccc(C)cc3)cn(Cc3cccc(C)c3)c2cc1OC	/	?	.
Clc1ss/c(=N\c2ccccn2)c1Cl	?	25µM	.
NS(=O)(=O)c1ccc(NC(=O)Nc2ccccc2F)cc1	/	.	.
Cc1cc(C(=O)CSc2nnc(-c3ccccc3)o2)c(C)n1CC1COc2ccccc2O1 (stereo not given)	.	20µM	.
O=C(NCc1ccccc1Cl)C1CCCN(c2nc3ccccc3n3cccc23)C1 (stereo not given)	/	?	.
N#Cc1nc(NCCO)nc(Nc2ccccc2)n1	.	/	/
COc1ccc(NCc2nnc(SCC(=O)Nc3nc(-c4ccccc4)cs3)n2-c2ccccc2)cc1	.	25µM	.
COc1ccccc1CNC(=O)CCCn1c(=O)c2ccccc2n(Cc2ccc(C)cc2)c1=O	/	.	.
CC1CCN(S(=O)(=O)c2nnc(NC(=O)c3cccc(Br)c3)s2)CC1	/	.	.
CCOc1ccccc1C(=O)N1CCC(c2nc3ccccc3o2)CC1	/	.	.
Cc1c(Cl)cc(C(C)(C)C)c(O)c1Cc1c(C)c(Cl)cc(C(C)(C)C)c1O	/	.	.
Cc1cccc(N2CC(C(=O)Nc3nnc(SCC(=O)Nc4nccs4)s3)CC2=O)c1 (stereo not given)	.	6.3µM	.
O=C(CN1CCCC1)Nc1c2c(nc3ccccc13)N(Cc1ccccc1)CC2	?	.	.
CC(=O)Oc1oc(-c2ccccc2)nc1C=Nc1ccc(N(C)C)cc1	.	/	/
CC(C)(C)c1ccc(C2Sc3ccccc3NC3=C2C(=O)c2ccccc23)cc1 (stereo not given)	/	7.9µM	.
Cc1cc(C)nc(NC(=NCCc2c[nH]c3ccccc23)NC(=O)Nc2ccc(Cl)c(Cl)c2)n1	.	7.9µM	.
COC(=O)CN1C(=O)[C@@H]2[C@H](C1=O)[C@@H]1CC(C(=O)OC)=C[C@@H](C(=O)OC)C3C1=C(C(=O)C31CCCCC1)[C@@H]2C (stereo not given in full)	.	/	/
SMILES	FBPA Giardia inh	Cruzain inh noDet	Cruzain inh Det
CC(C)c1nnc(NC(=O)c2ccc3c(c2)OCO3)s1	.	/	/
CC(C)=CCC/C(C)=C\COc1c2ccoc2cc2oc(=O)ccc12	.	.	.
Cc1nc(N)sc1-c1csc(Nc2ccccc2)n1	.	13µM	25µM
COc1cccc(NC(=O)NNS(=O)(=O)c2ccc(OC)cc2OC)c1	.	/	/
Cc1cccc2cc(C#N)c(NCc3ccccc3)nc12	18µM	/	/
Cc1c(/C=C(\C#N)C(=O)Nc2cccc(Cl)c2)c2ccccc2n1Cc1ccccc1Cl	/	1.6µM	.
CCOC(=O)c1ccc(NC(=O)N2CCOc3ccccc32)cc1	/	10µM	.
CN(C)c1ccc(C(=O)c2ccc(N(C)C)cc2)cc1	.	.	.
Cc1ccc2c3c(cccc13)-c1ccccc1C2=O	.	.	.
O=C(Cn1c2ccccc2c(=O)c2ccccc21)N/N=C/c1ccc(N2CCCC2)c([N+](=O)[O-])c1	.	?	.
O=C(c1ccc(Cl)cc1)c1ccc(CN2C(=O)c3ccccc3C2=O)o1	.	.	.
O=C(O)/C=C\C(=O)Nc1ncn[nH]1	/	.	.
Cc1cccc(/C=C2\CS/C(=C\c3cccc(C)c3)C2=O)c1	.	25µM	.
N#C/C(=C\c1ccc(-c2ccc([N+](=O)[O-])cc2)o1)C(=O)Nc1nc(-c2cccs2)cs1	.	/	/
O=C(N/N=C\c1ccc(F)cc1)c1cc(OCC(F)(F)F)ccc1OCC(F)(F)F	.	.	.
